Wnt act = Wnt/beta-catenin pathway activation; Wnt/beta-catenin reporter cell assay, activator, plate reader; activation, % at 9.35 µM; actives 1.2% (n = 300,000); in the data active means activation above about 30%, passing the limit was not always enough;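 further: 0% = neutral control wells and 100% = positive control wells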
Rtt109 HAT inh = blocks Candida albicans Rtt109/Vps75 acetyltransferase activity. Q5AAJ8. inhibition, % at 34.9 µM. actives 0.16% (n = 330,000). purified Rtt109/Vps75, ThioGlo CoA-SH fluorescence, 4 h;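 active means inhibition of at least 50% in every replicate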
Target sequence (Q5AAJ8 whole entry, looked up): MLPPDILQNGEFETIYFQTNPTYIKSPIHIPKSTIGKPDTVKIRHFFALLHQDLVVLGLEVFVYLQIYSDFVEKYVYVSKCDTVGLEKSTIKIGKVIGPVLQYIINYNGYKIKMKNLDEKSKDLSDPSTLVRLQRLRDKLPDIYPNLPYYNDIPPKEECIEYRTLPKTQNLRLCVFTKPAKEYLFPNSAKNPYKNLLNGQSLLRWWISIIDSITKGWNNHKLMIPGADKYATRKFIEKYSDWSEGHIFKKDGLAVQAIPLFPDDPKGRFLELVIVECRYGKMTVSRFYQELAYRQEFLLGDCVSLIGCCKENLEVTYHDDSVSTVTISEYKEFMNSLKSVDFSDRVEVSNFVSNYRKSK
esBAF inh = inhibitors of esBAF chromatin remodeling in mouse ES cells | Bmi1-luciferase knock-in reporter, 24 h; 100% = twice the neutral-well signal | reporter increase, % at 12.5 µM | actives 2% (n = 350,000); in the data active means activation above about 40%;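 further: 0% = median of the plate's neutral control wells and 100% = double that signal; a rise in the Bmi1 reporter signal indicates esBAF inhibition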
MITF TRPM1 HTS = increases MITF-driven TRPM1 promoter luciferase signal; SK-MEL-5 TRPM1-promoter luciferase, 24 h; % of positive control, neutral wells = 0; activation, % at 12.5 µM; actives 0.75% (n = 300,000);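 active means mean activation of at least 80% with every replicate also reaching 80%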;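 further: 0% = neutral control wells and 100% = parthenolide positive control wells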
C2C12 statin = suppressors of simvastatin-induced myotoxicity in C2C12 myotubes. ATP luminescence, 48 h; scaled: DMSO 0, geranylgeraniol control 100. rescue of ATP level, % at 7.49 µM. actives 0.78% (n = 330,000). AID 602340;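 active means mean ATP rescue above about 67%, or every replicate alone reaching that limit, limit read from the data, passing the limit was not always enough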;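 further: myotubes were challenged with 10 µM simvastatin during compound exposure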
Starred values were filed as active, the others as inactive; / = not tested or not shown; ! = repeats disagree. Rows were chosen to be rich in hits. Some 3.1% of all compounds tested hit in one or more screens of this group.

SMILES | Wnt act | Rtt109 HAT inh | esBAF inh | MITF TRPM1 HTS | C2C12 statin
COc1ccc(Oc2cc(NC(=O)c3nn(C)cc3[N+](=O)[O-])cc([N+](=O)[O-])c2)cc1 | -13.2 | -1.6 | -3.2 | -80.7 | 97.0*
CN1CCC(N(C)c2ncnc3ccc(Br)cc23)CC1 | / | -5.5 | -2.5 | 2.3 | 82.9*
COc1cccc(CNC(=O)CCC(=O)N2C[C@H]3C[C@H](C2)c2cccc(=O)n2C3)c1OC | 1.4 | -12.8 | 0.6 | 5.4 | 0.5
CN1C(=O)/C(=C/c2ccc(N3CCCCCC3)o2)C(=O)NC1=S | 44.1* | -24.8 | 3.1 | / | -12.6
CCCCCn1c(=O)c(C(=O)Nc2ccccc2C)c(O)c2ccccc21 | 9.0 | 2.5 | 51.5* | 7.8 | -11.7
COC(=O)[C@@H]1[C@@H](CO)[C@@H]2Cn3c(ccc(-c4ccccc4F)c3=O)[C@H]1N2Cc1ccncc1 | / | / | 3.7 | / | 14.7
COc1ccccc1CCNC(=O)CCC(=O)N1CC2C[C@@H](C1)Cn1c2cccc1=O | -0.9 | -7.5 | 46.5* | 19.2 | -4.7
CNC(C)Cc1ccccc1 (stereo not given) | 2.8 | 5.9 | 5.0 | 5.8 | -10.8
COc1ccc(CCN(C)Cc2ccc(F)cc2F)cc1OC | 34.4* | -6.8 | 3.4 | 2.8 | 6.2
O=P(Nc1ccccc1)(Nc1ccccc1)Oc1ccccc1 | -4.6 | -0.1 | / | 6.3 | /
O=C1C(=O)N(c2ccccc2)P(=O)(N(CCCl)CCCl)N1c1ccccc1 | 36.5* | 1.2 | 27.2 | 99.4* | 4.4
CCc1ccc(N2C(=O)NC(=O)/C(=C\c3cccn3CCOc3ccc(C(C)C)cc3)C2=O)cc1 | 34.1* | 4.5 | / | 13.1 | /
O=P(Nc1ccccc1)(Nc1ccccc1)Oc1cccc(Cl)c1 | / | 7.4 | -7.1 | -0.6 | 97.4*
C=CCN1C(=O)/C(=C\c2ccc(N3CCOCC3)o2)C(=O)NC1=S | -2.9 | 2.0 | / | -5.9 | /
CN1C(=O)/C(=C\c2ccc(N3CCCCCC3)cc2)C(=O)NC1=S | 4.2 | 11.3 | / | / | /
CN1CCN(c2ncnc3ccc(Br)cc23)CC1 | / | 0.4 | -4.8 | / | 0.8
O=C(Cc1cccnc1)N1CCCCN2[C@H](C1)[C@@H](c1ccc(C#CC3(O)CCCC3)cc1)[C@@H]2CO | / | / | 0.8 | / | -0.7
O=C(O)[C@@H]1[C@@H](CO)[C@@H]2Cn3c(ccc(-c4cccc(F)c4)c3=O)[C@H]1N2CCc1ccccc1 | / | / | -2.9 | / | -19.3
O=c1oc2ccccc2c(O)c1C(c1ccc([N+](=O)[O-])cc1)c1c(O)c2ccccc2oc1=O | -0.1 | 68.2* | -2.6 | -16.4 | 9.0
CCc1ccc(-c2nn(Cc3ccccc3)cc2C=O)cc1 | 13.5 | -3.6 | 67.0* | 69.3 | -5.9
CC1(C)N(O)C2CCCCC2N1O (stereo not given) | -1.3 | -0.9 | -7.0 | -4.1 | 107.2*
COC(=O)[C@@H]1[C@@H](CO)[C@@H]2Cn3c(cccc3=O)[C@H]1N2Cc1nccs1 | / | / | 7.8 | / | -32.3
CC(=O)OC1CC2OC3C=C(C)CCC3(C)C1(C)C21CO1 (stereo not given) | -3.4 | / | -55.0 | / | 209.6*
COC(=O)[C@@H]1[C@@H](CO)[C@@H]2Cn3c(ccc(-c4cccnc4)c3=O)[C@H]1N2S(=O)(=O)c1ccccc1F | / | / | -4.7 | / | -3.3
CN1C(=O)/C(=C\c2ccc(N3CCCCC3)o2)C(=O)NC1=S | 49.7* | -1.2 | 20.9 | / | 11.7
SMILES | Wnt act | Rtt109 HAT inh | esBAF inh | MITF TRPM1 HTS | C2C12 statin
CC(Cc1ccccc1)/[N+]([O-])=C\c1ccc(C(F)(F)F)cc1 (stereo not given) | 27.1 | 1.1 | 75.9* | 115.4* | 3.1
COC(=O)C1=C(C)NC(C)=C(C(=O)OC)C1c1ccccc1[N+](=O)[O-] | -2.2 | 133.8*! | -11.6 | -3.6 | -4.6
CCN1[C@@H]2c3ccc(-c4cccc(C(=O)N(C)C)c4)c(=O)n3C[C@H]1[C@H](CO)[C@H]2C(=O)OC | / | / | -10.3 | / | -6.2
CC1(O)C[C@]2(C)N(O)C3CCCC[C@@H]3N2O1 (stereo not given in full) | / | -8.9 | -2.2 | 4.2 | 2.9
COCC(=O)N1[C@@H]2Cn3c(ccc(C4=CCCC4)c3=O)[C@H]1[C@@H](C(=O)OC)[C@@H]2CO | / | / | -0.3 | / | -14.9
CCn1c(C)c(C(=O)Nc2ccc(OC)cc2)c2cc(OC)ccc21 | 15.7 | 0.2 | 50.9* | 49.3 | -42.5
CC(C)c1ccc(C(c2c(O)c3ccccc3oc2=O)c2c(O)c3ccccc3oc2=O)cc1 | 0.3 | / | / | / | /
COC(=O)[C@@H]1[C@@H](CO)[C@@H]2Cn3c(ccc(-c4cccc(OC)c4)c3=O)[C@H]1N2C(=O)c1cnccn1 | / | / | -2.1 | / | 4.1

High-throughput results deposited in PubChem by Broad Institute.
